PNC inhibitor – inhibitors of perinucleolar compartment assembly. PC3M PTB-GFP, PNC prevalence imaging, 16 h; active compounds read low. activity change (PNC), negative = inhibition, % at 10 µM. actives 3.1% (n = 140,000). AID 2417;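 active = readout at or below -70, meaning at least 70% loss of cells showing the perinucleolar compartment, a nuclear body marking cancer cells; inconclusive = readout between -30 and a set limit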
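Read-out is percentage of cells bearing a perinucleolar compartment, from automated 20x imaging of fixed, Hoechst-stained PC3M PTB-GFP cells. Cells were seeded 4 h, then exposed 16 h to compound (23 nl of library stock) in duplicate plates.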
IMPase inh – membrane-permeable compound that blocks inositol monophosphatase. P97697. inhibition (IP1 accumulation), % at 46.1 µM. CHO-M1 cells, IP1 accumulation, HTRF TR-FRET ratio. 120,000 tested, under 10 active; active = well fitted curve in the direction sought with a large enough effect in the signal ratio, not every such curve was filed as active; inconclusive = small, poorly fitted or top-dose-only effect, or a change in a side signal; inactive = no such curve, though single readings can be large or run the other way; the % refers to the signal ratio;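 note: cells stimulated with carbachol in lithium chloride buffer; higher means more IMPase inhibition seen as more IP1 and lower FRET ratio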
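CHO-M1, 2000 cells/well, cultured 16–30 h; cpd up to 46 uM; carbachol (50 uM solution, stimulation buffer w/ 50 mM LiCl, pH 7.4), 30 min 37C; IP-One TR-FRET, 10 min RT; Ex 320/Em 665, 620; Hill-fit AC50.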
ALDH1A1 inh – ALDH1A1 (human) enzyme inhibition | Potency, µM (highest dose often 75.3 µM), hits mostly inhibitors | Purified ALDH1A1, NADH fluorescence, propionaldehyde substrate | actives 7.3% (n = 220,000) | P00352
Target sequence (P00352 whole entry, looked up): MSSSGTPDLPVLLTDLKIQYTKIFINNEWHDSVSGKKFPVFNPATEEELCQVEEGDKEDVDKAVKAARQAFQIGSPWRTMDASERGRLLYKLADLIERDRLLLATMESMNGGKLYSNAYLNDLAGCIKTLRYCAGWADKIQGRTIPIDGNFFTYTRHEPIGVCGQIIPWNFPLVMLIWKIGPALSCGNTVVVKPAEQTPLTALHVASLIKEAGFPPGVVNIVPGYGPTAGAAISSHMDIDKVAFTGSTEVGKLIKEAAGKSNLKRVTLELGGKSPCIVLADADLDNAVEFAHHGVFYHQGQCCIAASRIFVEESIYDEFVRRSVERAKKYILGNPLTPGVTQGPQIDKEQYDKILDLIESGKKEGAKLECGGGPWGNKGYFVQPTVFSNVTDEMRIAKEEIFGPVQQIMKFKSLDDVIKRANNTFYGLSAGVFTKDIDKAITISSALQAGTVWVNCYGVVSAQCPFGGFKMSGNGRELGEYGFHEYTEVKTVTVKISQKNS
HPGD block – inhibitors of human 15-hydroxyprostaglandin dehydrogenase (HPGD). P15428. purified HPGD, NADH fluorescence kinetic, PGE2 substrate. Potency, µM, most hits filed as inhibitors. actives 4.3% (n = 150,000). AID 894
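NADH formation kinetics: reaction with 30 uM PGE2 and 1 mM NAD+ (final), 20 nM enzyme, Tris-HCl pH 8 with Tween 20, after 15 min compound preincubation at room temperature. Fluorescence change, last versus first of five reads.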
ALOX12 inhib – inhibitors of human 12-lipoxygenase (ALOX12). actives 0.12% (n = 150,000). Potency, µM (series often up to 57.1 µM), usual class: inhibitors. purified 12-hLO, xylenol orange hydroperoxide absorbance. P18054. AID 1452; active = well fitted curve in the direction sought with a large enough effect; inconclusive = small, poorly fitted or top-dose-only effect, or another doubt; inactive = no such curve, though single readings can be large; an effect the other way counts as inactive or inconclusive; note: nearly all actives have a fitted effect of over 55% in size
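150 nM 12hLO, 25 mM Hepes pH 7.0 + 0.01% Triton X-100; cpd preinc 15 min RT; 40 uM arachidonic acid, 30 min RT; Fe-XO 30 min; A573/A405 ratio as read-out.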
IMPase Li inh – membrane-permeable IMPase blocker, potentiated with lithium; actives 0.35% (n = 210,000); AID 1457; Potency, µM (doses to about 59.4 µM), usual class: inhibitors; CHO-M1 cells, IP1 TR-FRET (IP-One), carbachol + lithium; active = well fitted curve in the direction sought with a large enough effect; inconclusive = small, poorly fitted or top-dose-only effect, or another doubt; inactive = no such curve, though single readings can be large; an effect the other way counts as inactive or inconclusive;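 note: IP1 builds up when IMPase is blocked and the TR-FRET signal falls; nearly all actives have a fitted effect of over 50% in size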
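Readout is a homogeneous TR-FRET IP1 immunoassay (Ex 320, Em 665 and 620), where raised cytosolic IP1 lowers signal. Cells were CHO-M1 treated 30 min at 37C with test compounds plus a little lithium; AC50 values came from Hill-equation fitting.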
Each line names hits and unclear results; the compound was inactive in the other large screens. This is a sample that favours compounds with a hit; in the whole collection about 11% have one here. Unless noted, calls come from the whole dose curve; as a rule, active = well fitted inhibition curve with a large enough effect (not every such curve was filed as active); inconclusive = small, poorly fitted or top-dose-only effect, or another doubt; inactive = no such curve, though single readings can be large or run the other way.

COc1ccc(/C=C(\C#N)c2nc3ccccc3c(=O)[nH]2)cc1OC	none (no result: PNC inhibitor, ALDH1A1 inh, HPGD block, ALOX12 inhib, IMPase Li inh)
COc1ccc(N2C(=O)CC(N3CCN(S(=O)(=O)c4c(F)cccc4F)CC3)C2=O)cc1OC (stereo unspecified)	ALDH1A1 inh 14µM
C=CCC(C=C)[N+]1(CC(=O)OC)CCCCC1 (stereo unspecified)	none (no result: PNC inhibitor, IMPase inh, HPGD block, ALOX12 inhib)
O=S(=O)(c1ccccc1)N1CCC2(CC1)CN(c1ccncc1)C2	none (no result: PNC inhibitor, IMPase inh)
CCCCc1ccc(-n2nc3ccc(NC(=O)c4cc5ccccc5o4)cc3n2)cc1	none (no result: PNC inhibitor, ALDH1A1 inh, HPGD block, ALOX12 inhib, IMPase Li inh)
COc1cccc(NC(=O)CSc2nc3c(oc4ccccc43)c(=O)[nH]2)c1	HPGD block 16µM (no result: IMPase inh)
CCOc1cccc(C2c3c(oc4cc(C)c(C)cc4c3=O)C(=O)N2c2nc(C)c(C)s2)c1 (stereo unspecified)	none (no result: PNC inhibitor, ALDH1A1 inh, HPGD block, ALOX12 inhib, IMPase Li inh)
COc1ccc2c(CC(=O)N3CCN(S(=O)(=O)c4cccs4)CC3)coc2c1	ALDH1A1 inh 2.8µM
COc1cc2c(cc1OC)C1C(=O)c3ccc4c(c3OC1CO2)C=CC(C)(C)O4 (stereo unspecified)	none (no result: PNC inhibitor, IMPase inh)
Cc1ccc(-c2ccc(CCC(=O)O)n2-c2cccc(C)c2C)cc1	none (no result: PNC inhibitor, ALDH1A1 inh, HPGD block, ALOX12 inhib, IMPase Li inh)
Cc1ccc(S(=O)(=O)Nc2nc(C)c(NC(=O)OCCCl)s2)cc1	PNC inhibitor inconclusive, ALDH1A1 inh inconclusive
C[C@@]1([C@@H](NC(=O)c2cccs2)c2ccc(-c3ccccc3)cc2)C[C@H]1C1CCCCC1	none (no result: IMPase inh)
COc1ccc(NC(=O)N2CC[C@@]3(CCCNC3)C2)cc1	ALDH1A1 inh 14µM (no result: PNC inhibitor, IMPase inh)
Cc1cc(S(=O)(=O)NCc2ccccc2)ccc1OCC(=O)NCC1CCCO1 (stereo unspecified)	none (no result: PNC inhibitor, IMPase inh, HPGD block, ALOX12 inhib)
O=C(c1cn[nH]c1)c1cc(F)ccc1O	ALDH1A1 inh inconclusive
COc1cccc(-c2cncnc2NC2CCNCC2)c1	none (no result: PNC inhibitor, IMPase inh, HPGD block, ALOX12 inhib)
O=C1CN(C(=O)c2ccc(Br)o2)C(c2ccccc2)c2cc(Br)ccc2N1 (stereo unspecified)	ALDH1A1 inh 22µM
COc1cccc(/C=C/C(=O)Nc2ccc3[nH]c(=O)[nH]c3c2)c1	ALDH1A1 inh inconclusive (no result: PNC inhibitor, IMPase inh, HPGD block, ALOX12 inhib)
COC1=CC(C)C2CC3OC(=O)CC4C(C)=C(OC)C(=O)C([C@]2(C)C1=O)[C@]34C (stereo partly specified)	none (no result: PNC inhibitor, IMPase inh)
O=C(Cc1ccc(Cl)cc1)Nc1cccc2ncccc12	ALDH1A1 inh inconclusive (no result: PNC inhibitor, IMPase inh, HPGD block, ALOX12 inhib)
N#C/C(=C(\O)c1ccco1)c1ccccn1	ALDH1A1 inh 25µM
O=C(CN1C(=O)NC2(CCCCCCC2)C1=O)N1CCN(C(=O)c2ccco2)CC1	ALDH1A1 inh 11µM
C/C(Cn1nc([N+](=O)[O-])cc1C)=N\NC(=O)COc1ccc(Cl)cc1Cl	PNC inhibitor inconclusive, ALDH1A1 inh inconclusive
S=C(Nc1ccc2cn[nH]c2c1)Nc1ccc(Cl)cc1Cl	ALDH1A1 inh 12.6µM (no result: PNC inhibitor, IMPase inh, HPGD block, ALOX12 inhib)
CCc1ccc(C(=O)CCC2CCCCC2=O)cc1 (stereo unspecified)	ALDH1A1 inh inconclusive, HPGD block 15.8µM
COc1ccc(CC(NC(C)=O)C(=O)NC2CCN(c3nnnn3-c3ccccc3)CC2)cc1OC (stereo unspecified)	ALDH1A1 inh 10µM (no result: PNC inhibitor, IMPase inh, HPGD block, ALOX12 inhib)
CCOC(=O)c1ccc(N=C2NC(=O)CS2)cc1	PNC inhibitor inconclusive, ALDH1A1 inh inconclusive, HPGD block 12.6µM
CCCCNC(=O)Nc1ccccc1C(=O)NCc1ccco1	none
COc1ccc(Cn2nnnc2C(c2ccccc2)N2CCN(C3CCCC3)CC2)cc1 (stereo unspecified)	PNC inhibitor inconclusive, ALDH1A1 inh 8.91µM
O=C(O)C[n+]1ccccc1	none (no result: PNC inhibitor, IMPase inh)
Cc1ccc(S(=O)(=O)Nc2nc(C)c(NC(=O)Nc3ccc(Cl)cc3Cl)s2)cc1	PNC inhibitor inconclusive, ALOX12 inhib 7.1µM
COc1ccccc1NS(=O)(=O)c1cc(NC(=O)CNC(=O)c2ccccc2)ccc1C	none (no result: IMPase inh)
COc1ccc(Cc2nnc(SCC(=O)N3CCc4ccccc4C3)o2)cc1	ALDH1A1 inh 13µM (no result: HPGD block, IMPase Li inh)

Compound activity: PubChem BioAssay, National Center for Advancing Translational Sciences (NCATS)
